Results from PubChem BioAssay.
Active and inactive are the calls of the source.

How the values were obtained:
[1] = test system: PRMT1 (protein arginine N-methyltransferase 1); assay: small molecules binding arginine methyltransferase PRMT1 – biochemical, small-molecule microarray, 635 nm fluorescence, primary screen (AID 1088); conditions: higher = more signal;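 note: binding of Prmt1 protein to compounds spotted on small-molecule microarray slides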
[2] = growth effects on S. cerevisiae YJM789 – YJM789 clinical isolate, OD600, 24 h, basal, primary screen (AID 1089); conditions: higher = more signal, called active from +8 up or from −8 down;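 note: growth of clinical yeast isolate S. cerevisiae YJM 789 seeded 1000 cells per well; test concentration not given here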
[3] = S. pombe growth modifiers, basal conditions – strain 972, OD600, 24 h, no modulator, primary screen (AID 1090);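 note: basal condition with compound alone and no growth modifier present; test concentration not given here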; conditions: S. pombe 972 growth, higher = more signal, called active from +8 up or from −8 down
[4] = budding yeast growth modifiers under rapamycin – strain BY4716, OD600, 96 h, primary screen (AID 1091); note: test concentration not given here; conditions: S. cerevisiae BY4716 + rapamycin, higher = more signal, called active from +8 up or from −8 down
[5] = molecular target: Torsin-1A-interacting protein 2 (Homo sapiens) (UniProt Q8NFQ8); assay: small molecules binding lysate-expressed LULL1 – cell lysate, human LULL1 lysate, 635/667 nm fluorescence, primary screen (AID 1092); conditions: small-molecule microarray, hLULL1 lysate binding, 635 nm fluorescence; higher = more signal;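 note: probe is lysate of COS7 cells overexpressing human LULL1; score merges per-feature 667 nm fluorescence with signal-to-noise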
Torsin-1A-interacting protein 2 (Homo sapiens), sequence (Q8NFQ8 whole entry, looked up): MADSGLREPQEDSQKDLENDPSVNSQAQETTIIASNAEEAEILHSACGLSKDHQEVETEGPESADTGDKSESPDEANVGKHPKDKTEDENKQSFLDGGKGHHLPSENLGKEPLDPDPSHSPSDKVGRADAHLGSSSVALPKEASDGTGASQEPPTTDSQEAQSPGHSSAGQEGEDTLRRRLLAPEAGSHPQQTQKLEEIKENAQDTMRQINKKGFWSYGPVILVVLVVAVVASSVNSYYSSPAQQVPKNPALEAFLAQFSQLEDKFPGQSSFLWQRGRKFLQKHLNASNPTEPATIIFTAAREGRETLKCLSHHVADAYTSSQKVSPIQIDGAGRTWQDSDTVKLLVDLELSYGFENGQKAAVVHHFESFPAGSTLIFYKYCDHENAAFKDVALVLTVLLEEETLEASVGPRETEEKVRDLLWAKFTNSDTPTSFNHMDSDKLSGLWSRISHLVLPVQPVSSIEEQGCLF

[6] = optical density change of DRC41 E. coli – strain DRC41, OD650, 24 h, E. coli filamentation project, primary screen (AID 1093);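 note: MC1000 strain lacking acrAB efflux and sulA so SOS filamentation is blocked; test concentration not given here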; conditions: E. coli DRC41 growth, higher = more signal, called active from +8 up or from −8 down
[7] = probe aLefty2 binding to arrayed compounds – biochemical, biotinylated probe, 635/667 nm fluorescence, primary screen (AID 1094); conditions: small-molecule microarray, higher = more signal;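 note: score merges spot fluorescence near 667 nm with spot signal-to-noise ratio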
[8] = test system: Noggin (protein binding on small-molecule microarray); assay: small molecules binding Noggin protein – biochemical, 635/667 nm fluorescence, primary screen (AID 1095); conditions: 635 nm fluorescence, higher = more signal;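 note: score merges 667 nm feature fluorescence with signal to noise over triplicate slides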
[9] = molecular target: Neurogenic locus notch homolog protein 3 (Homo sapiens) (UniProt Q9UM47); assay: small molecules binding NOTCH3 protein – biochemical, 635/667 nm fluorescence, primary screen (AID 1096); conditions: small-molecule microarray, 635 nm fluorescence, higher = more signal
Neurogenic locus notch homolog protein 3 (Homo sapiens), sequence (Q9UM47 whole entry, looked up): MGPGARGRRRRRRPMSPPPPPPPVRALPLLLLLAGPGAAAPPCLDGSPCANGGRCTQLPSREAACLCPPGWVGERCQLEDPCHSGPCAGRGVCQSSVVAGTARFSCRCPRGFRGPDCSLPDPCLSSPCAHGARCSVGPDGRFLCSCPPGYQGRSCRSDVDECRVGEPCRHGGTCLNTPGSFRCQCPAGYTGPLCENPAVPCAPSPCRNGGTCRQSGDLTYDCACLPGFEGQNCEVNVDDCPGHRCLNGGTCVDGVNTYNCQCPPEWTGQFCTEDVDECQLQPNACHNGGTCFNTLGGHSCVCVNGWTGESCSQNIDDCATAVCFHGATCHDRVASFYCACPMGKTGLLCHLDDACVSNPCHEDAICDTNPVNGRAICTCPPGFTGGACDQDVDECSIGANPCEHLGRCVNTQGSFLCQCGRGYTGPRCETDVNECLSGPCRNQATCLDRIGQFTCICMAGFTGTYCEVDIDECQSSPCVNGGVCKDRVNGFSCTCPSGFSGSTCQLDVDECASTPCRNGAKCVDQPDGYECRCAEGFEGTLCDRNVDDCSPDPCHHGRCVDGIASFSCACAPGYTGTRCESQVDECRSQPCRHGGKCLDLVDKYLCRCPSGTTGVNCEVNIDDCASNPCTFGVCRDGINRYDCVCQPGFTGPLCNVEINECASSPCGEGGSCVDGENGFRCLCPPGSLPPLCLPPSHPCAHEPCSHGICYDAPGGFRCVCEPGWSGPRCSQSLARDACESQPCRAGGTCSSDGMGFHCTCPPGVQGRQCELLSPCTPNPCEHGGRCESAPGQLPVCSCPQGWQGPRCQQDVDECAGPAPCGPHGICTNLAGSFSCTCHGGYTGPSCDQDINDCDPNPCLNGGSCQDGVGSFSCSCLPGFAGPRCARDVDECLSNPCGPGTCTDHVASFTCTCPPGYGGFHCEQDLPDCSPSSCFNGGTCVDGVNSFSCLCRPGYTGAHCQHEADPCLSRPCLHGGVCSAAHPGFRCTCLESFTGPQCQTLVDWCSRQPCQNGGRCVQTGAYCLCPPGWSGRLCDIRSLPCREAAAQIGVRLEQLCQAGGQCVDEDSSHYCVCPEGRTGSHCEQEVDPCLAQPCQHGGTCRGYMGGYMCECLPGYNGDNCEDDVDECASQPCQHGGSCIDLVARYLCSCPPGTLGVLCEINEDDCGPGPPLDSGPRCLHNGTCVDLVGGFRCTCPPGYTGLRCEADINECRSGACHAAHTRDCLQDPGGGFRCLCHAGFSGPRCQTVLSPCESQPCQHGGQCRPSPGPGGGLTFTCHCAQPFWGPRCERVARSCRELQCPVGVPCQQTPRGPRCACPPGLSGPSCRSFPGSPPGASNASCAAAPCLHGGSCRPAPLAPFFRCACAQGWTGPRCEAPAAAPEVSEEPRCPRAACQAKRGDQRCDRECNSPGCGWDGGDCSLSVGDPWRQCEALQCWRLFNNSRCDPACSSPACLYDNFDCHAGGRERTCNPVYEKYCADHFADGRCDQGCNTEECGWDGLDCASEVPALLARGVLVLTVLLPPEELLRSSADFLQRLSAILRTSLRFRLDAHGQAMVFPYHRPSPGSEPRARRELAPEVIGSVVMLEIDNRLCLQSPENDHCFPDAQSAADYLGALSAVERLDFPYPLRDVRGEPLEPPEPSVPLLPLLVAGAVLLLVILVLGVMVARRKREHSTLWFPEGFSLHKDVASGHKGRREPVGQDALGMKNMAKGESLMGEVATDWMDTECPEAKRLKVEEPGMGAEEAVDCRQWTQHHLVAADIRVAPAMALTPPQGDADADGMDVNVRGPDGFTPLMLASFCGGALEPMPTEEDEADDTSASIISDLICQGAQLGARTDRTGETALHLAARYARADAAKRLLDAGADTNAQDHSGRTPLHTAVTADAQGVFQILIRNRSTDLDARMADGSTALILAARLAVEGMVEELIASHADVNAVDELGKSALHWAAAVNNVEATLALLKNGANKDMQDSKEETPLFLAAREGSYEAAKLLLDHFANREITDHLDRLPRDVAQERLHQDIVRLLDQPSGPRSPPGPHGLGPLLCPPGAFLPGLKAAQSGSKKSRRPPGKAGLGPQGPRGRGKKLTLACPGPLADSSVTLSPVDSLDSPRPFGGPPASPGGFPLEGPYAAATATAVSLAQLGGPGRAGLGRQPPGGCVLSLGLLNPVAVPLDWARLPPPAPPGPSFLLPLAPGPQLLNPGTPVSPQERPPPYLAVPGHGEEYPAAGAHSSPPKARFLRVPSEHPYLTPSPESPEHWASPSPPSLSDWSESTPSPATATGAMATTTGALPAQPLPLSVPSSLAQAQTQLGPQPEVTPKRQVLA

[10] = probe aEGFR binding to arrayed compounds – biochemical, biotinylated probe, 635/667 nm fluorescence, primary screen (AID 1097); conditions: small-molecule microarray, higher = more signal;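 note: probe is a biotinylated anti-EGFR antibody binding compounds printed on slides; score combines fluorescence near 667 nm and signal to noise of each spot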
[11] = test system: Plasmodium falciparum Sir2 (PF13_0152, Sir2A); assay: Plasmodium falciparum Sir2A binding compounds – biochemical, small-molecule microarray, 635 nm fluorescence, primary screen (AID 1098); conditions: fluorescence 635 nm, higher = more signal;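 note: score merges spot fluorescence intensity with its signal-to-noise ratio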
[12] = probe aDKK1 binding to arrayed compounds – biochemical, biotinylated probe, 635/667 nm fluorescence, primary screen (AID 1099); conditions: small-molecule microarray, higher = more signal;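 note: score merges 667nm spot fluorescence with signal to noise across triplicate slides; reference of the scale not given here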
[13] = probe aCHRDL2 binding to arrayed compounds – biochemical, biotinylated probe, 635/667 nm fluorescence, primary screen (AID 1100); conditions: small-molecule microarray, higher = more signal
[14] = change in splice reporter luminescence, either direction, cell-based, HEK293, spliceosome inhibition project, primary screen (AID 1101); conditions: HEK293 splicing luciferase reporter, 24 h, higher = more signal, called active from +8 up or from −8 down;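 note: HEK293 cells carrying a splicing-competent luciferase reporter gene; test concentration not given here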
[15] = molecular target: Fibroblast growth factor 10 (Homo sapiens) (UniProt O15520); assay: compounds binding fibroblast growth factor 10 – biochemical, small-molecule microarray, 635 nm fluorescence, primary screen (AID 1102); conditions: FGF10 binding, fluorescence 635 nm, higher = more signal
Fibroblast growth factor 10 (Homo sapiens), sequence (O15520 whole entry, looked up): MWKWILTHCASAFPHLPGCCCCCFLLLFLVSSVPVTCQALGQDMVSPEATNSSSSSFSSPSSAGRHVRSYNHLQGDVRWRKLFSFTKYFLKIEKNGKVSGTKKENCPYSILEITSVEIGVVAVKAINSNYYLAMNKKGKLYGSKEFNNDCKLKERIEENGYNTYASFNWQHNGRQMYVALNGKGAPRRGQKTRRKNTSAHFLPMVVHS

[16] = test system: glycogen synthase kinase-3 (GSK3A per assay name; protocol says GSK3B); assay: compounds binding glycogen synthase kinase-3 – biochemical, small-molecule microarray, 635 nm fluorescence, GSK3A, primary screen (AID 1103); conditions: fluorescence 635 nm, higher = more signal; note: the record names both GSK3A and GSK3B
[17] = molecular target: Epidermal growth factor receptor (Homo sapiens) (UniProt P00533); assay: compounds binding epidermal growth factor receptor – biochemical, small-molecule microarray, 635 nm fluorescence, primary screen (AID 1104); conditions: EGFR binding, higher = more signal;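 note: score merges 667 nm emission intensity with spot signal to noise over triplicate slides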
Epidermal growth factor receptor (Homo sapiens), sequence (P00533 whole entry, looked up): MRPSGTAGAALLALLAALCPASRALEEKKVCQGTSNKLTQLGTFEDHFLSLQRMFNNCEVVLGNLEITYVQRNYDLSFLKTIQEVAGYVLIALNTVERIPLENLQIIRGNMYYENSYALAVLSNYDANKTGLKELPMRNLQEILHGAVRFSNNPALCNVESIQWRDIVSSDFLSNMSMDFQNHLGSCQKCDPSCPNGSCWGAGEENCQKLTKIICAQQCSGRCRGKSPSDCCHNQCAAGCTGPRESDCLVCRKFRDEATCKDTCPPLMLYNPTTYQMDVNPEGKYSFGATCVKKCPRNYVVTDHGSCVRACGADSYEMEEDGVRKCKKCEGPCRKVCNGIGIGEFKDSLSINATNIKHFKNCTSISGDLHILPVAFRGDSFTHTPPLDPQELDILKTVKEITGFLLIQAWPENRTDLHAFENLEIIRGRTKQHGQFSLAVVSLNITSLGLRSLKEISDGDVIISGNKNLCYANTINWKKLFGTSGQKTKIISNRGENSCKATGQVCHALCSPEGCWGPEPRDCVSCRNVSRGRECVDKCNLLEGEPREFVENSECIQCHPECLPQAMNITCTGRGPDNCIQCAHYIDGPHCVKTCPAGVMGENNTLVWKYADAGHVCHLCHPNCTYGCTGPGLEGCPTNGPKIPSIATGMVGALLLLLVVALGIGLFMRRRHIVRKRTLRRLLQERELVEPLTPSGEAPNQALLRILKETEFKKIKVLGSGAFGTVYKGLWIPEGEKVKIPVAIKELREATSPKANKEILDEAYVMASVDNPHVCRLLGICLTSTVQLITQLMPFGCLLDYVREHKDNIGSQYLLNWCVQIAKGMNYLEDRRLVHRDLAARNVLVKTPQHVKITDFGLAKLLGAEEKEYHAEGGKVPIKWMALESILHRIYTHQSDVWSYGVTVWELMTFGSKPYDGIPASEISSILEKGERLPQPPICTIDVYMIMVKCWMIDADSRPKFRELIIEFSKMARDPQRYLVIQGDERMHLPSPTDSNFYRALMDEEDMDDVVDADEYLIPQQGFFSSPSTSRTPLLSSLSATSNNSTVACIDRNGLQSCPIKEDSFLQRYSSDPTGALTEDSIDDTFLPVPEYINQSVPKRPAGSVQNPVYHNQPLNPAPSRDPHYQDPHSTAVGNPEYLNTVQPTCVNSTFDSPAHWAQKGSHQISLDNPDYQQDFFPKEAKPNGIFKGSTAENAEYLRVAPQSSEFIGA

[18] = molecular target: Follistatin-related protein 3 (Homo sapiens) (UniProt O95633); assay: compounds binding follistatin-related protein 3 – biochemical, small-molecule microarray, 635 nm fluorescence, primary screen (AID 1105); conditions: FSTL3 binding, higher = more signal;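 note: score merges emission near 667 nm and signal to noise per printed spot across three slides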
Follistatin-related protein 3 (Homo sapiens), sequence (O95633 whole entry, looked up): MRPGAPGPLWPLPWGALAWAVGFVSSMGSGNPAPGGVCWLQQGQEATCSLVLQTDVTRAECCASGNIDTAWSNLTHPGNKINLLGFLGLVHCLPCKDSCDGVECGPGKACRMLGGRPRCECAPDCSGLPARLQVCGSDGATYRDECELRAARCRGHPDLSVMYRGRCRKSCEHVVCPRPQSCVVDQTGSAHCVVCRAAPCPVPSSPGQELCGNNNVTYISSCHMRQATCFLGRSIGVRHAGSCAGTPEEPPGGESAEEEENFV

[19] = molecular target: Dickkopf-related protein 1 (Homo sapiens) (UniProt O94907); assay: small molecules binding DKK1 protein – biochemical, small-molecule microarray, 635 nm fluorescence scan, primary screen (AID 1106); conditions: higher = more signal;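 note: score merges emission near 667 nm with signal to noise over three replicate slides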
Dickkopf-related protein 1 (Homo sapiens), sequence (O94907 whole entry, looked up): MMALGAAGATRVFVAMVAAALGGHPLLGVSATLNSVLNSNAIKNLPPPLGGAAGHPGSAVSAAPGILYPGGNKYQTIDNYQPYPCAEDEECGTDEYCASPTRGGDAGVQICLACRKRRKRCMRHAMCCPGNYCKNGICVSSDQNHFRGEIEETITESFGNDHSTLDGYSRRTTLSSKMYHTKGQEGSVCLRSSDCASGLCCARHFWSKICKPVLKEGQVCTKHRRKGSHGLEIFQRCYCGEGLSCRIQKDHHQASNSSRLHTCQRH

[20] = test system: Inhibin beta A chain (activin A); assay: small molecules binding activin A – biochemical, small-molecule microarray, 635 nm fluorescence scan, primary screen (AID 1107); conditions: INHBA, higher = more signal;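 note: mouse activin A protein probed at 4.33 µg/mL on printed slides; score merges bound-protein fluorescence near 667 nm with spot signal-to-noise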

SMILES	composite z-score [1]	z-score [2]	z-score [3]	z-score [4]	composite z-score [5]	z-score [6]	composite z-score [7]	composite z-score [8]	composite z-score [9]	composite z-score [10]	composite z-score [11]	composite z-score [12]	composite z-score [13]	z-score [14]	composite z-score [15]	composite z-score [16]	composite z-score [17]	composite z-score [18]	composite z-score [19]	composite z-score [20]
COC(=O)[C@@H]1CC[C@H](C)[C@@H](c2ccc(Br)cc2)N1C[C@H](O)CN=[N+]=[N-]	-0.164	-0.209 (inactive)	-4.62 (inactive)	-2.03 (inactive)	0.512	0.449 (inactive)	-0.181	-0.133	-0.0269	-0.139	0.0722	-0.234	0.0248	-0.812 (inactive)	0.248	-0.154	0.385	-0.347	-0.148	0.616
CC(=O)OC[C@H]1O[C@H](CC=NO[C@H](C)c2cn([C@@H]3COC[C@H]3O)nn2)C=C[C@@H]1OC(C)=O	0.611	-2 (inactive)	-0.535 (inactive)	-0.277 (inactive)	-0.3	-0.763 (inactive)	-0.23	0.411	0.212	-0.0845	0.197	-0.185	-0.434	-1.06 (inactive)	0.172	0.0915	0.476	0.255	1.1	0.257
CCN1C(=O)[C@H]2[C@H]3[C@H](O)[C@H](O)CC(=NO[C@H](C)c4cn([C@@H]5COC[C@H]5O)nn4)[C@@H]3CC[C@H]2C1=O	0.489	0.415 (inactive)	1.01 (inactive)	1.36 (inactive)	0.413	0.445 (inactive)	-0.129	-0.127	0.0689	-0.0678	-0.428	-0.19	-0.593	0.299 (inactive)	0.46	-0.162	0.219	-0.169	0.451	-0.322
O=C1[C@H]2CCn3c(=O)n(-c4ccccc4)c(=O)n3[C@H]2[C@H](O)[C@@H]2O[C@H]12	-0.0775	0.689 (inactive)	-0.41 (inactive)	-0.206 (inactive)	-0.29	-0.0475 (inactive)	-0.225	0.224	-0.281	-0.181	0.784	-0.418	-0.438	0.583 (inactive)	0.837	0.381	0.299	0.148	0.427	0.269
CO[C@H]1COC(=O)[C@H](C)COC(=O)[C@H](C)NC(=O)CC=C[C@H]1C	1.34	-0.301 (inactive)	-0.296 (inactive)	-0.253 (inactive)	0.449	0.828 (inactive)	-0.166	1.29	0.696	-0.122	0.378	-0.579	-1.42	0.0547 (inactive)	1.07	1.24	1.54	1.51	1.28	0.843
C=CC[C@@H]1C=C[C@H](ON=C(C)CCN2CCCCc3nc(C)c(C)cc32)[C@@H](CO)O1	1.47	-1.19 (inactive)	0.805 (inactive)	-0.508 (inactive)	1.77	-0.0376 (inactive)	-0.0769	1.21	0.67	0.044	1.14	-0.406	-0.804	-0.102 (inactive)	0.497	1.29	1.51	1.43	1.63	1.5
CC[C@@H](c1ccccc1)n1c(=O)n2n(c1=O)[C@H]1[C@H](O)[C@@H]3O[C@@H]3C(=NOCc3ccccc3)[C@H]1CC2	-0.454	0.183 (inactive)	-1.17 (inactive)	0.191 (inactive)	0.786	-0.866 (inactive)	-0.132	1.3	0.81	-0.0824	0.217	-0.148	-0.406	2.5 (inactive)	0.487	-0.0586	0.123	0.489	0.235	0.517
COc1ccc(COC(=O)NN=C2C[C@@H](O)[C@@H](O)[C@@H]3[C@@H]4C(=O)N(C5CCCCC5)C(=O)[C@@H]4CC[C@@H]23)cc1	0.35	-0.703 (inactive)	-1.86 (inactive)	-0.617 (inactive)	0.611	-1.03 (inactive)	0.687	0.159	-0.218	-0.127	-0.123	0.202	1.38	0.299 (inactive)	-0.28	-0.145	-0.583	-0.248	-0.88	0.105
CO[C@H]1COC(=O)CC=C[C@@H](C)COC(=O)[C@H]2CCCN2C(=O)CC=C[C@H]1C	1.55	0.591 (inactive)	-0.74 (inactive)	0.0488 (inactive)	0.128	0.457 (inactive)	-0.194	1.86	-0.341	0.0129	1.3	-0.268	-1.16	-0.104 (inactive)	0.756	1.01	1.29	1.45	1.9	1.32
C[C@]12CCC3c4ccc(OCC5CO5)cc4CCC3C1CC[C@@H]2O (stereo not given in full)	0.205	0.199 (inactive)	-4.77 (inactive)	-0.494 (inactive)	2.11	0.392 (inactive)	0.124	0.0768	0.162	0.0025	0.728	0.527	0.596	0.147 (inactive)	0.457	-0.309	0.182	0.239	0.0294	0.944
